The source of these data is PubChem BioAssay AID1626 (SRMLSC, 2009).

Among all 220,000 compounds or so, about 2,000 (0.91%) were called active. Roughly 2% stayed inconclusive and do not appear here. These entries were drawn from the full list. Measured potencies and affinities stand elsewhere. Unmarked numbers belong to inactive results. Cut-off read from the data, not from the text of the source: inconclusive = inhibition above about 80% without an active follow-up result; inactive = below that; test concentration not stated here.

This test is described as follows: M. tuberculosis H37Rv growth inhibitors, H37Rv strain (AID 1626).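 Note: bacteria incubated seven days before Alamar blue readout; 0% = bacteria only wells and 100% = bacteria with antibiotic wells.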 Particulars: hits give high values, concentration not given here.
For orientation: inhibition means the relative decrease from the control value, in per cent. As to `CCC(=O)NCCCc1nc(-c2ccccc2)no1`, the inhibition was -4.65%.
As for `COc1ccccc1N1CCN(C(=O)Cn2nc3n(C)c4ccccc4n3c(=O)c2=O)CC1`, the figure is 0.2%; as for `COc1ccccc1NCC(=O)n1nc(C)cc1C`, -3.99%; as for `Cc1ccc(-c2csc(NC(=O)CSc3nc4ccccc4o3)n2)cc1`, 65.3%.
As for `O=C(CSc1nc2ccccc2o1)Nc1ccccc1`, the figure is -0.33%.
The same measure for `Cc1occc1-c1nnc(SCC(=O)NCCc2ccccc2)n1Cc1ccccc1`: -7.81%; for `Cc1occc1-c1nnc(SCC(=O)Nc2ccccn2)o1`: 10%; for `CCS(=O)(=O)c1ccc2oc(SCC(=O)NCCc3ccccc3)nc2c1`: 3.18%.
Consider `COc1ccc(CCNC(=O)CSc2nc3ccccc3o2)cc1`, for which the inhibition was 96.4%.
The same measure for `O=C(CSc1nc2ccccc2o1)Nc1nncs1`: 2.93%; for `O=C(CSc1nc2ccccc2o1)c1ccccc1`: 9.75%.
The same measure for `Cc1ccc(NC(=S)Nc2cc(C)on2)cc1`: 4.76%; for `COc1ccc(NC(=O)C2CCCN(S(=O)(=O)c3cccc4nonc34)C2)cc1OC` (configuration not stated): 0.88%; for `CCOC(=O)c1c(-c2ccc(C)s2)csc1N`: 3.65%.
Turning to `Cc1nc2c(C#N)cnn2c2c1CCNN2C`, the inhibition is -8.46%.
As for `COc1ccccc1-c1cc(C(=O)N2CCN(c3ccc(F)cc3)CC2)no1`, the figure is 4.4%; as for `Cc1cccc(NC(=O)NNS(=O)(=O)c2ccc(F)cc2)c1`, 7.42%.
The same measure for `O=C(CN1CCN(C(=O)c2ccco2)CC1)N1CCc2[nH]c3ccccc3c2C1`: 7.26%.
As for `COc1ccc(C2CC(=O)C3=C(C2)Nc2ncnn2C3c2ccccc2)cc1` (configuration not stated), the figure is -8.64%; as for `O=C(CSc1nc2ccccc2o1)Nc1nc2ccccc2s1`, -3.19%.
As to `Cc1nnc(NC(=O)CSc2nc3ccccc3o2)s1`, the inhibition is -1.02%.
As for `Cc1ccccc1Cn1nnc(-c2ccc(C(=O)O)cc2)n1`, the figure is -5.85%; as for `N#Cc1cncc(-c2ccc3c(c2)OCCOCCOCCOCCOCCO3)n1`, 5.9%.
The same measure for `Nc1nc(-c2ccc3c(c2)OCCO3)cs1`: 78.2%; for `Cc1ccc(-n2ncc3c2ncn2c(C)nnc32)cc1C`: 14.5%.
The same measure for `CC(C)(C)C(=O)Nc1ccc(-c2csnn2)cc1`: -0.28%; for `NC(=O)c1ccc(-c2csnn2)cc1`: 0.58%.
Regarding `Cc1ccc(NC(=O)C(C)OC(=O)c2ccc(NS(=O)(=O)c3ccc(F)c(F)c3)cc2)cc1` (configuration not stated), the inhibition was -2.38%.
As for `Cc1nc2c(c(=O)n1CCC(C)C)c1nc3ccccc3nc1n2CC1CCCO1` (configuration not stated), the figure is 2.15%.
Turning to `CC1CCN(S(=O)(=O)c2cccc(-c3cn4cc(Cl)ccc4n3)c2)CC1`, the inhibition is -1.37%.
In the case of `O=C(O)CCN1C(=O)C2C3c4ccccc4C(c4ccccc43)[C@@H]2C1=O` (some centres not stated), the inhibition was -2.72%.
As for `Cc1ccccc1-n1nc(C)c2c1N=C1C(Cl)=CC(Cl)=CN1C2c1ccc(C(=O)O)cc1` (configuration not stated), the figure is -4.15%; as for `CC(=O)Nc1ccc(NC2=Nc3ccccc3N3C2=Nc2c(c(C)nn2-c2ccccc2)C3c2ccccc2)cc1` (configuration not stated), 75.1%.
The same measure for `CCCc1nnc(NC(=O)OCC)s1`: 4.01%.
As for `CC(NC(=O)C1CC1)C(c1cccs1)N1CCOCC1` (configuration not stated), the figure is 4.47%; as for `O=C(CSc1nnc(Cc2ccccc2)o1)c1ccc(F)cc1`, 6.24%; as for `Cn1c(NC(=O)/C=C/c2ccco2)cc(=O)n(C)c1=O`, -0.44%.
For `Nc1c(C(=O)NC23CC4CC(CC(C4)C2)C3)sc2nc3c(c(C(F)(F)F)c12)CCC3`, the inhibition is -10.2%.
Regarding `COc1ccc(NC(=O)c2sc3nc(Cc4ccccc4)cc(C(F)(F)F)c3c2N)cc1OC`, the inhibition was 7.82%.
As for `CCNC(=S)Nc1sc2c(c1C#N)CCC(C)C2` (configuration not stated), the figure is 9.49%; as for `O=C1CSC2=NCN(c3ccccc3)CN12`, 5.48%.
As for `Cc1cc(C)cc(N2CN=C3SCC(=O)N3C2)c1`, the figure is 4.22%.
The same measure for `CN(C)c1ccc(N2CN=C3SCC(=O)N3C2)cc1`: -6.22%; for `Cc1ccc(N2CN=C3SCC(=O)N3C2)cc1C`: 73.8%; for `O=C1CN(C(=S)Nc2ccc(OC(F)F)cc2)CCN1`: 5.94%.
For `CCOc1cc(C=O)cc(Br)c1OCC(N)=O`, the inhibition is -0.11%.
As for `COc1ccc(/C(O)=C2/C(=O)C(=O)N(CCN3CCOCC3)C2c2cccnc2)cc1OC` (configuration not stated), the figure is -6.27%.
As for `Cc1nc(CS(=O)c2ccc(Cl)cc2)cc(N2CCOCC2)n1` (configuration not stated), the figure is 5%; as for `COCc1cc(Sc2ccc(Cl)cc2)nc(C)n1`, 18.1%; as for `Cc1ccc2nsnc2c1S(=O)(=O)N1CCCC1`, -7.86%.
As for `CC(C)CCn1c(=O)c(C(=O)Nc2ccccc2S(N)(=O)=O)c(O)c2ccccc21`, the figure is -11.9%; as for `CCOC(=O)Cc1csc(NC(=O)c2c(O)c3c(n(CC(C)C)c2=O)CCCC3)n1`, 71.9%; as for `CCCCCn1c(=O)c(C(=O)OCC)c(O)c2ccccc21`, -3.26%.
Regarding `CCCCCCCCn1c(=O)c(C(=O)OCC)c(O)c2ccccc21`, the inhibition is 7.93%.
The same measure for `O=c1cc(CN2CCCCC2)nc(C2CC2)[nH]1`: 3.51%.
For `Oc1ccc(-c2nccc(-c3cccs3)n2)cc1`, the inhibition was -3.17%.
As to `Cc1ccc(C(=O)Nc2nccc(-c3cccs3)n2)cc1`, the inhibition is -6.72%.
As for `Cc1ccc(C(C)C)c(OCC(O)CN2CCN(CCO)CC2)c1` (configuration not stated), the figure is 2.52%; as for `CN(C)/C=N/c1c(C#N)cnn1C`, -9.88%; as for `O=C(O)c1ccc(CN2C(=O)c3ccccc3S2(=O)=O)cc1`, -3.5%.
On to `Cc1ccc(C(C#N)c2ccc3c(C(F)(F)F)cc(C(F)(F)F)nc3n2)cc1` (configuration not stated), for which the inhibition is 12%.
As for `N#CC(c1ccccc1)c1ccc2c(C(F)(F)F)cc(C(F)(F)F)nc2n1` (configuration not stated), the figure is -11.8%.
As for `Nc1ccc2oc(-c3cccc4ccccc34)nc2c1`, the figure is 4.7%; as for `CCc1ccc2oc(-c3cc(N)ccc3Cl)nc2c1`, 1.18%.
Take `Cc1ccc2nc(-c3cc(N)cc(N)c3)oc2c1`: the inhibition was 56.3%.
The same measure for `Nc1cccc(-c2nc3cc(S(=O)(=O)c4ccc5oc(-c6cccc(N)c6)nc5c4)ccc3o2)c1`: -1.41%.
As for `CCc1ccc2oc(-c3cccc(N)c3)nc2c1`, the figure is 5.28%.
In the case of `Cc1ccc2nc(-c3cccnc3)oc2c1`, the inhibition is -9.72%.
On to `Cc1ccc(-c2nc3cc(N)ccc3o2)c(C)c1`, for which the inhibition was 8.94%.
`Cc1ccc(C)c(-c2nc3cc(N)ccc3o2)c1`: the inhibition is 77.1%.
The same measure for `CC(C)CNS(=O)(=O)c1ccc(CCC(=O)Nc2cc(Cl)ccc2Oc2ccccc2)cc1`: 9.05%; for `CC(=O)Nc1cccc(Cn2cccn2)c1`: -6.83%.
As for `Cc1ccc(C)c(S(=O)(=O)NC(Cc2c[nH]c3ccccc23)C(=O)O)c1` (configuration not stated), the figure is -3.14%; as for `Cc1ccc(N(C(=O)c2ccncc2)C2C=CS(=O)(=O)C2)cc1` (configuration not stated), -9.29%; as for `CCCCCCc1cc2cc(C(N)=O)c(=N)oc2cc1O`, -2.17%.
As for `CCCCCCc1cc2cc(C(=O)NCc3ccccc3)c(=N)oc2cc1O`, the figure is -13.1%.
As for `O=C1N=C(N2CCN(c3cccc4ccccc34)CC2)S/C1=C/c1cccs1`, the inhibition is 85.6%.
As to `O=C1N=C(N2CCN(c3ccccc3)CC2)S/C1=C/c1cccs1`, the inhibition was 50.8%.
As for `CCOc1ccc(NC(=O)NCCN2C(C)CCCC2C)cc1` (configuration not stated), the figure is -2.64%; as for `N#Cc1c(NC(=O)CSCC(=O)O)sc2c1CCCC2`, -15.3%; as for `COc1ccc2oc(C(=O)Nc3nc4ccccc4[nH]3)c(C)c2c1`, 51.1%.
As for `O=C(Nc1nc2ccccc2[nH]1)c1ccccc1`, the figure is 19.3%; as for `C/C(=N\Nc1nc2ccccc2[nH]1)c1cc2ccccc2o1`, 56.4%.
As for `Cc1c(C(=O)Nc2ccncc2)oc2ccccc12`, the figure is -1.93%.
With `O=C(/C=C\c1ccc2c(c1)OCO2)Nc1nnc(SCC(=O)OCc2ccccc2)s1`, the inhibition was 20.4%.
For the molecule `CCOc1ccc(OCC)c(S(=O)(=O)NC2CC(C)(C)NC(C)(C)C2)c1`, the inhibition is -3.13%.
As for `COc1cccc(CNC(=O)Cn2nc(-c3ccc(Cl)cc3)ccc2=O)c1`, the figure is 4.51%; as for `CCOC(=O)C(C)Sc1nc(=O)n2cc(C)ccc2n1` (configuration not stated), 3.92%; as for `Cc1ccc([N+](=O)[O-])cc1NCC(=O)NN`, -8.54%.
As for `N=C(N)SCc1nc2ccccn2c1Br`, the figure is -11.2%; as for `c1ccc2c(SCc3cn4ccccc4n3)nncc2c1`, -2.83%.
The same measure for `CC(C)c1ccc2c(c1)C(c1cccs1)=NNC(c1ccncc1)=N2`: 0.38%.
Regarding `COc1ccc(-c2nnc3ccc(SC(C(C)=O)C(C)=O)nn23)cc1OC`, the inhibition was 2.29%.
The same measure for `COc1ccc(NC(C)=O)cc1C#N`: 0.78%.
As for `NS(=O)(=O)c1ccc(NC=C2C(=O)OC3(CCCCC3)OC2=O)cc1`, the figure is 4.66%.
As for `O=C1OC2(CCCCC2)OC(=O)C1=CNc1ccc2c(c1)OCO2`, the figure is 55.9%.
For the molecule `COCCCNC(=O)Cn1cc(C(C)=O)c2ccccc21`, the inhibition was -10.3%.
As for `CC1CCCC(NC(=O)COC(=O)[C@@H](NC(=O)c2ccco2)C(C)C)C1C` (some centres not stated), the inhibition is -2.77%.
For `CC(C)(C)c1ccc(C(=O)Nc2ccc(F)cc2)s1`, the inhibition was 12.9%.
As for `Cc1ccc(NC(=O)c2cccs2)cc1`, the figure is -1.3%.
As for `CCc1cc2cc(C(=O)Nc3ccccc3F)sc2s1`, the inhibition was 0.32%.
The same measure for `CCc1cc2cc(C(=O)N3CCN(c4ccccc4)CC3)sc2s1`: 2.92%.
